Source: article PMC7862700, “An all-to-all approach to the identification of sequence-specific readers for epigenetic DNA modifications on cytosine”

Experiments:
Assay in all cases: DAPPL (digital affinity profiling via proximity ligation, sequencing); 10 mM Tris-HCl pH 7.5, 50 mM NaCl, 1 mM DTT, 4% glycerol, room temperature, 30 min; GST-TFs on glutathione beads, 16-mer random dsDNA library, 0.1% formaldehyde crosslink after washing; high values mean tight binding
Details in all cases: protein: recombinant; tags: N-terminal GST; dsDNA, one strand shown
[1] = biological target: T1, FLI1 (Homo sapiens, UniProt Q01543 1-452)
T1 sequence: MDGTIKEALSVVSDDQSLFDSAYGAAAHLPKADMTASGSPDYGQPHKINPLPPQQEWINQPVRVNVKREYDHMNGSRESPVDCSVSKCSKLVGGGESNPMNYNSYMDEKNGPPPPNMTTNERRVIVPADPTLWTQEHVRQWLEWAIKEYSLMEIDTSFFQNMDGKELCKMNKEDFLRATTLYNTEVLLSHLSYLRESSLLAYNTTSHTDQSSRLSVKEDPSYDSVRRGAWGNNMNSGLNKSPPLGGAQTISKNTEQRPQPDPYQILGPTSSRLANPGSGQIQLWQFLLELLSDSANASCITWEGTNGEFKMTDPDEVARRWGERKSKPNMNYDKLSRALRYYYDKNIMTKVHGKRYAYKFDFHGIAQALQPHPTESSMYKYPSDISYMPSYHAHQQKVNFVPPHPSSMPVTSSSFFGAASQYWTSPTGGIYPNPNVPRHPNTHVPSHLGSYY
In short: (§1)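 GST fusions of human transcription factors were expressed in yeast and captured with glutathione beads. Once given DNA barcodes and pooled alongside a tag-only sample, they were incubated for 30 min at room temperature with 200 nmole of a random double-stranded 16-mer DNA library in Tris/NaCl/DTT/glycerol buffer, then washed, crosslinked (0.1% formaldehyde), proximity-ligated, PCR-amplified and sequenced on an Illumina NextSeq500. The binding signal of each hexamer is its read frequency for a factor divided by its frequency for the tag-only sample.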

[2] = biological target: T2, ELK1 (Homo sapiens, UniProt P19419 1-428)
T2 sequence: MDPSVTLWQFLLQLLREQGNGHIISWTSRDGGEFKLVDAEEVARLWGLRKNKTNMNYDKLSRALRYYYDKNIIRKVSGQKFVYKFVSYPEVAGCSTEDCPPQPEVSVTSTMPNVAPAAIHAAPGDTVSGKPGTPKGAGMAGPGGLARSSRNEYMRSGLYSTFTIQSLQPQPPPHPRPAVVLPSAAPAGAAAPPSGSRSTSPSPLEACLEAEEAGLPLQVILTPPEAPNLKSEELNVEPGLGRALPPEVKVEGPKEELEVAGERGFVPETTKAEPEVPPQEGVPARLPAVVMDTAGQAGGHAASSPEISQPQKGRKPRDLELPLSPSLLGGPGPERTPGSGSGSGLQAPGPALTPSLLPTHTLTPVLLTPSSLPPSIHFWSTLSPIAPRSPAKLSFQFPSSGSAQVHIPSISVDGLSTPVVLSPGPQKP
In short: as §1

[3] = biological target: T3, GABPA (Homo sapiens, UniProt Q06546 1-454)
T3 sequence: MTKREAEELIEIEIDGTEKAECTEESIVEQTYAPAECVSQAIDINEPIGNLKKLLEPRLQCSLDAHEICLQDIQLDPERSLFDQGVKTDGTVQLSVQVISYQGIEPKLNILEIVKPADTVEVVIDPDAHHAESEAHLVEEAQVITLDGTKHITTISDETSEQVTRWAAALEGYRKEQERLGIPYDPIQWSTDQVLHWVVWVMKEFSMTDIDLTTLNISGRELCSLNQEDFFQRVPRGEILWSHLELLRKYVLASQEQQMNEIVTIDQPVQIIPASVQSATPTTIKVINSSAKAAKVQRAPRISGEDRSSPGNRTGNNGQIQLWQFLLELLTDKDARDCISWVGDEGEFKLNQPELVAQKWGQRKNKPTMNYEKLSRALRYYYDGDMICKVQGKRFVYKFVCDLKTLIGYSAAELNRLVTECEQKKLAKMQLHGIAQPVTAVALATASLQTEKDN
In short: as §1

[4] = biological target: T4, ERG (Homo sapiens, UniProt P11308 1-479)
T4 sequence: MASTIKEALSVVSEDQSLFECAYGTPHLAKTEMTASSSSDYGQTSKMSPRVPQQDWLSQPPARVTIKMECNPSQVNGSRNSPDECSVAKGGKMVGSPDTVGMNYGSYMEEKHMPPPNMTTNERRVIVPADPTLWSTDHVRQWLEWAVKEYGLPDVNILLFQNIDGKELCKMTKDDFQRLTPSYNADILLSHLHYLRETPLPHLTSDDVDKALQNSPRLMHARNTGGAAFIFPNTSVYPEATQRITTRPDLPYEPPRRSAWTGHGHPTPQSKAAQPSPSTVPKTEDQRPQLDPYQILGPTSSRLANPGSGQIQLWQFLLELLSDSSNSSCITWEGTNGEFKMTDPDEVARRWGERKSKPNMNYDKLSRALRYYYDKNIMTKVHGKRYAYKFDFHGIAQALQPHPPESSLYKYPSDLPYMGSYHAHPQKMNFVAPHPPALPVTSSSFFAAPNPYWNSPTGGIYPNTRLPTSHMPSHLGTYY
In short: as §1

[5] = biological target: ELF1 (Homo sapiens, UniProt P32519 1-619)
Sequence of ELF1 (P32519 whole entry): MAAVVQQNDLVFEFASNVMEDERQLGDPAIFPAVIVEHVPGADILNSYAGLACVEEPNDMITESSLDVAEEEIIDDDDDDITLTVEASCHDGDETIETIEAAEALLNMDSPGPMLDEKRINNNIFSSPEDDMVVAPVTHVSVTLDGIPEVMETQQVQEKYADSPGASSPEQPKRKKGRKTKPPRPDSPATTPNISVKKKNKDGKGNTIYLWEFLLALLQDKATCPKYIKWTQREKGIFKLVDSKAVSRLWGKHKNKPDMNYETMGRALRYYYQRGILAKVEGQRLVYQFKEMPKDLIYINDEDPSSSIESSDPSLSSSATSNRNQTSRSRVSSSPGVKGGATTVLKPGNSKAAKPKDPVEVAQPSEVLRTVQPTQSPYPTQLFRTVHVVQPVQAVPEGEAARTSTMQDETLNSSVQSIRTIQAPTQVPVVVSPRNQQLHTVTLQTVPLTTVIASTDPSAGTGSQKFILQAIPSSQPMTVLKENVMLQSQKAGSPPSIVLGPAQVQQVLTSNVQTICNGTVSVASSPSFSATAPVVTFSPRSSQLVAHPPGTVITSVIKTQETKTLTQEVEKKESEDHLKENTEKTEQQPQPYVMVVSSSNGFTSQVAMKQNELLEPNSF
In short: as §1

[6] = biological target: T5, EHF (Homo sapiens, UniProt Q9NZC4 1-300)
T5 sequence: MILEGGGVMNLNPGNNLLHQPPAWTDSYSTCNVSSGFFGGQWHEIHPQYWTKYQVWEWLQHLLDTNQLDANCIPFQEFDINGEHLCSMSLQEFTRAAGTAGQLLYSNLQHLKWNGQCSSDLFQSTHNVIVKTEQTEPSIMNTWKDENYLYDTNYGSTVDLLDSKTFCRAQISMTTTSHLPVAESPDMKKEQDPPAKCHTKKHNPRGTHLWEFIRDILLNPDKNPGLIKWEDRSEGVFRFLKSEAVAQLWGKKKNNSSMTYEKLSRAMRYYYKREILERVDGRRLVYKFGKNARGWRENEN
In short: as §1

[7] = biological target: SPI1 (Homo sapiens, UniProt P17947 1-270)
In short: as §1

[8] = biological target: SPIB (Homo sapiens, UniProt Q01892 1-262)
Sequence of SPIB (Q01892 whole entry): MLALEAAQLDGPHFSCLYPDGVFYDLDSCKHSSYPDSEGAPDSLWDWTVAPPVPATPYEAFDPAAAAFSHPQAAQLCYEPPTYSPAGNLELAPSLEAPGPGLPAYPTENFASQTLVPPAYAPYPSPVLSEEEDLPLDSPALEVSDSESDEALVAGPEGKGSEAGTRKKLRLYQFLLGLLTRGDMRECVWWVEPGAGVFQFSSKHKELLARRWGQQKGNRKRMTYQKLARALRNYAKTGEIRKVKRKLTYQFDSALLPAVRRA
In short: as §1

[9] = biological target: T6, ELK3 (Homo sapiens, UniProt P41970 1-407)
T6 sequence: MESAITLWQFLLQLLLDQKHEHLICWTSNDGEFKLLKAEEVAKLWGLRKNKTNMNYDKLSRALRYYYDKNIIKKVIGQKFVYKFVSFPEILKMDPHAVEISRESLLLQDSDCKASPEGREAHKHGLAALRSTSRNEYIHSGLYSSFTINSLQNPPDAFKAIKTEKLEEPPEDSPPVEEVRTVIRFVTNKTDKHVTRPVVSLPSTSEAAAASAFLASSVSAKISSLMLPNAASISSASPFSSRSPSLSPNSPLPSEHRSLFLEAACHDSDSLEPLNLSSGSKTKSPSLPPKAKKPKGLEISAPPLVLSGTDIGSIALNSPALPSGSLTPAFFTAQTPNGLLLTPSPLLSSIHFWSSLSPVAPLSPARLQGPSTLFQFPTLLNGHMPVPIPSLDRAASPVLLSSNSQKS
In short: as §1

Sequence	binding signal [1]	binding signal [2]	binding signal [3]	binding signal [4]	binding signal [5]	binding signal [6]	binding signal [7]	binding signal [8]	binding signal [9]
ACCCAC	1.28 fold enrichment (6-mer frequency, TF over GST control)	1.24 fold enrichment (6-mer frequency, TF over GST control)	1.35 fold enrichment (6-mer frequency, TF over GST control)	1.1 fold enrichment (6-mer frequency, TF over GST control)	1.13 fold enrichment (6-mer frequency, TF over GST control)	1.21 fold enrichment (6-mer frequency, TF over GST control)	1.18 fold enrichment (6-mer frequency, TF over GST control)	1.07 fold enrichment (6-mer frequency, TF over GST control)	1.24 fold enrichment (6-mer frequency, TF over GST control)
ACAAGC	1.1 fold enrichment (6-mer frequency, TF over GST control)	1.11 fold enrichment (6-mer frequency, TF over GST control)	1.09 fold enrichment (6-mer frequency, TF over GST control)	1.08 fold enrichment (6-mer frequency, TF over GST control)	1.1 fold enrichment (6-mer frequency, TF over GST control)	1.08 fold enrichment (6-mer frequency, TF over GST control)	1.04 fold enrichment (6-mer frequency, TF over GST control)	1.12 fold enrichment (6-mer frequency, TF over GST control)	1.16 fold enrichment (6-mer frequency, TF over GST control)
CCACGC	1.28 fold enrichment (6-mer frequency, TF over GST control)	1.2 fold enrichment (6-mer frequency, TF over GST control)	1.28 fold enrichment (6-mer frequency, TF over GST control)	1.16 fold enrichment (6-mer frequency, TF over GST control)	1.22 fold enrichment (6-mer frequency, TF over GST control)	1.12 fold enrichment (6-mer frequency, TF over GST control)	1.07 fold enrichment (6-mer frequency, TF over GST control)	1.14 fold enrichment (6-mer frequency, TF over GST control)	1.31 fold enrichment (6-mer frequency, TF over GST control)
TGCCAC	1.21 fold enrichment (6-mer frequency, TF over GST control)	1.2 fold enrichment (6-mer frequency, TF over GST control)	1.14 fold enrichment (6-mer frequency, TF over GST control)	1.26 fold enrichment (6-mer frequency, TF over GST control)	1.18 fold enrichment (6-mer frequency, TF over GST control)	1.23 fold enrichment (6-mer frequency, TF over GST control)	1.21 fold enrichment (6-mer frequency, TF over GST control)	1.13 fold enrichment (6-mer frequency, TF over GST control)	1.23 fold enrichment (6-mer frequency, TF over GST control)
TTTCGC	1.11 fold enrichment (6-mer frequency, TF over GST control)	1.12 fold enrichment (6-mer frequency, TF over GST control)	1.06 fold enrichment (6-mer frequency, TF over GST control)	1.02 fold enrichment (6-mer frequency, TF over GST control)	1.13 fold enrichment (6-mer frequency, TF over GST control)	1.2 fold enrichment (6-mer frequency, TF over GST control)	1.13 fold enrichment (6-mer frequency, TF over GST control)	1.2 fold enrichment (6-mer frequency, TF over GST control)	1.14 fold enrichment (6-mer frequency, TF over GST control)
ATTTTC	1.47 fold enrichment (6-mer frequency, TF over GST control)	1.35 fold enrichment (6-mer frequency, TF over GST control)	1.46 fold enrichment (6-mer frequency, TF over GST control)	1.46 fold enrichment (6-mer frequency, TF over GST control)	1.31 fold enrichment (6-mer frequency, TF over GST control)	1.49 fold enrichment (6-mer frequency, TF over GST control)	1.56 fold enrichment (6-mer frequency, TF over GST control)	1.41 fold enrichment (6-mer frequency, TF over GST control)	1.31 fold enrichment (6-mer frequency, TF over GST control)
TGTCAT	1.24 fold enrichment (6-mer frequency, TF over GST control)	1.08 fold enrichment (6-mer frequency, TF over GST control)	1.18 fold enrichment (6-mer frequency, TF over GST control)	1.11 fold enrichment (6-mer frequency, TF over GST control)	1.15 fold enrichment (6-mer frequency, TF over GST control)	1.17 fold enrichment (6-mer frequency, TF over GST control)	1.09 fold enrichment (6-mer frequency, TF over GST control)	1.2 fold enrichment (6-mer frequency, TF over GST control)	1.04 fold enrichment (6-mer frequency, TF over GST control)
ATTACG	1.22 fold enrichment (6-mer frequency, TF over GST control)	1.13 fold enrichment (6-mer frequency, TF over GST control)	1.25 fold enrichment (6-mer frequency, TF over GST control)	1.17 fold enrichment (6-mer frequency, TF over GST control)	1.2 fold enrichment (6-mer frequency, TF over GST control)	1.12 fold enrichment (6-mer frequency, TF over GST control)	1.23 fold enrichment (6-mer frequency, TF over GST control)	1.18 fold enrichment (6-mer frequency, TF over GST control)	1.25 fold enrichment (6-mer frequency, TF over GST control)
